Among the test systems are DU-145 prostate; K-562 leukemia; MALME-3M melanoma; MDA-MB-231 breast; RXF 393 renal; SF-268 CNS; SF-295 CNS; SF-539 CNS; UACC-257 melanoma; M14 melanoma; HCT-15 colon; HT29 colon; SNB-75 CNS; SNB-19 CNS; U251 CNS; PC-3 prostate; SK-MEL-5 melanoma; UACC-62 melanoma; LOX IMVI melanoma; SK-MEL-28 melanoma.
Experiment in all cases: NCI-60 one-dose screen, 48 h (100 = growth as untreated, 0 = no growth, -100 = all killed)
Conditions in all cases: 10 µM unless noted

Structures are written as SMILES. This is part of a sample that, as a whole, favours compounds with a hit. Of some 83,000 tested, about 20% had one in any assay.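 Negative percent growth values reflect cell death: -40 means 40% of the cells present at the start died, and -100 means all died.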 Unmarked numbers belong to inactive results. Active and inactive are the calls of the source. How the source made its calls: active means growth percent below 10; inactive means the rest.

As for `CCc1c(C)c2cc3nc(NCc4ccccc4)oc3c(C)c2oc1=O`, the growth in the experiment on DU-145 prostate is 82.9%; in the experiment with K-562 leukemia, 89.5%; in the experiment with MALME-3M melanoma, 51.9%; in the experiment on MDA-MB-231 breast, 62.1%; in the experiment on RXF 393 renal, 53.9%; in the experiment on SF-268 CNS it was 65.9%. In addition, the growth in the experiment on SF-295 CNS was 79.6%; with SF-539 CNS, 33.5%; in the experiment with UACC-257 melanoma it was 87.6%; in the experiment on M14 melanoma, 88.3%; in the experiment on HCT-15 colon, 74.7%; in the experiment on HT29 colon it was 60.5%. For the same compound, the growth in the experiment on SNB-75 CNS is 36.2%; in the experiment with SNB-19 CNS, 59.2%; with U251 CNS, 54.8%; in the experiment with PC-3 prostate it was 73.3%; in the experiment on SK-MEL-5 melanoma it was 75.9%; with UACC-62 melanoma, 47.1%. In addition, the growth in the experiment on LOX IMVI melanoma is 80.4%; in the experiment on SK-MEL-28 melanoma, 72.9%.

Regarding `CS(=O)(=O)OCC(COS(C)(=O)=O)C(c1ccccc1)c1ccccc1`, the growth with DU-145 prostate was 129%; in the experiment with K-562 leukemia, 101%; with MALME-3M melanoma it was 99.7%; in the experiment on MDA-MB-231 breast it was 96.5%; in the experiment on RXF 393 renal, 97.4%; with SF-268 CNS, 109%. Also, the growth in the experiment on SF-295 CNS was 97.2%; in the experiment with SF-539 CNS it was 118%; in the experiment with UACC-257 melanoma, 111%; with M14 melanoma it was 106%; with HCT-15 colon it was 108%; in the experiment on HT29 colon, 100%. In addition, the growth is 96.2% in the experiment on SNB-75 CNS; 105% in the experiment with SNB-19 CNS; 107% in the experiment with U251 CNS; 97.2% with PC-3 prostate; 107% with SK-MEL-5 melanoma; 90.3% in the experiment on UACC-62 melanoma. Besides, the growth with LOX IMVI melanoma was 99.7%; in the experiment on SK-MEL-28 melanoma, 114%.

For `N#Cc1c(N)nc2c(c1N)C(c1ccc(Cl)cc1)C1=C(CCCC1=O)N2c1sc2c(c1C#N)CCCC2` (stereo not given), the growth with DU-145 prostate is 99.7%; with K-562 leukemia, 74.2%; in the experiment with MALME-3M melanoma it was 90.7%; in the experiment on MDA-MB-231 breast, 75.4%; in the experiment with RXF 393 renal, 60.6%; in the experiment on SF-268 CNS it was 89.5%. The growth in the experiment with SF-295 CNS was 101%; in the experiment on SF-539 CNS it was 96%; in the experiment with UACC-257 melanoma it was 92.6%; in the experiment with M14 melanoma, 90.3%; with HCT-15 colon it was 102%; in the experiment on HT29 colon, 81.2%. Besides, the growth in the experiment on SNB-75 CNS was 91.4%; in the experiment on SNB-19 CNS, 92.4%; in the experiment on U251 CNS, 99.7%; with PC-3 prostate it was 89%; in the experiment with SK-MEL-5 melanoma, 98.6%; in the experiment with UACC-62 melanoma, 88.3%. The growth is 81.5% with LOX IMVI melanoma and 96.6% in the experiment on SK-MEL-28 melanoma.

Take `O=C(Nc1ccc(-n2ccc3c(NC(=O)c4ccccc4)ncnc32)cc1)Nc1cccc(Cl)c1Cl`: the growth is 1.29% (active) in the experiment on DU-145 prostate; 12.5% in the experiment on K-562 leukemia; 2.21% (active) in the experiment with MALME-3M melanoma; -9.33% (active) with MDA-MB-231 breast; -76.1% (active) in the experiment with RXF 393 renal; -26.8% (active) with SF-268 CNS. The growth was -47.9% (active) with SF-295 CNS; -10.4% (active) in the experiment on SF-539 CNS; 12.2% in the experiment on UACC-257 melanoma; -6.74% (active) in the experiment on M14 melanoma; 9.38% (active) in the experiment with HCT-15 colon; -40.2% (active) in the experiment on HT29 colon. Moreover, the growth is 3.19% (active) in the experiment with SNB-75 CNS; -3.36% (active) in the experiment with SNB-19 CNS; -80% (active) in the experiment with U251 CNS; -57.5% (active) in the experiment on PC-3 prostate; 14.9% with SK-MEL-5 melanoma; 33.4% in the experiment with UACC-62 melanoma. In addition, the growth in the experiment with LOX IMVI melanoma is -23.9% (active); with SK-MEL-28 melanoma, -24.2% (active).

With `Cc1c(NC(=O)c2sc3nc4c(cc3c2N)CN(Cc2ccccc2)CC4)cccc1C(F)(F)F`, the growth in the experiment with DU-145 prostate is 54.9%; in the experiment on K-562 leukemia, 8.08% (active); in the experiment on MALME-3M melanoma, 63.8%; with MDA-MB-231 breast, 73.8%; in the experiment on RXF 393 renal, 67.2%; in the experiment on SF-268 CNS, 65.6%. The growth is 41.5% in the experiment with SF-295 CNS; 65% in the experiment on SF-539 CNS; 52.2% in the experiment on UACC-257 melanoma; 31.2% in the experiment on M14 melanoma; 29.3% in the experiment on HCT-15 colon; 12.2% in the experiment with HT29 colon. Moreover, the growth in the experiment with SNB-75 CNS is 45.8%; with SNB-19 CNS it was 50.5%; in the experiment with U251 CNS it was 38.2%; in the experiment with PC-3 prostate it was 56%; in the experiment with SK-MEL-5 melanoma, 41.9%; in the experiment with UACC-62 melanoma it was 37.2%. In addition, the growth in the experiment with LOX IMVI melanoma was 42.3%; in the experiment with SK-MEL-28 melanoma, 74%.

Regarding `CCN(CC)C(=O)C1CCN(C(=O)c2ccccc2)CC1`, the growth in the experiment with DU-145 prostate is 109%; with K-562 leukemia, 99.1%; in the experiment on MALME-3M melanoma, 102%; with MDA-MB-231 breast, 105%; in the experiment on RXF 393 renal it was 105%; in the experiment with SF-268 CNS, 92.7%. In addition, the growth in the experiment with SF-295 CNS is 96.7%; in the experiment with SF-539 CNS, 101%; in the experiment with UACC-257 melanoma it was 103%; in the experiment with M14 melanoma, 102%; in the experiment with HCT-15 colon, 104%; in the experiment on HT29 colon, 104%. Moreover, the growth with SNB-75 CNS was 94%; with SNB-19 CNS, 100%; with U251 CNS, 101%; in the experiment on PC-3 prostate, 96.9%; in the experiment on SK-MEL-5 melanoma, 101%; in the experiment on UACC-62 melanoma it was 97.2%. Besides, the growth in the experiment with LOX IMVI melanoma was 96.7%; in the experiment on SK-MEL-28 melanoma, 107%.

Regarding `CC[C@@]1(O)C(=O)OCc2c1cc1n(c2=O)Cc2c-1nc1ccccc1c2/C=N/OC(C)(C)C`, the growth in the experiment with DU-145 prostate was 6.82% (active); in the experiment with K-562 leukemia, 7.64% (active); with MALME-3M melanoma it was -15.3% (active); in the experiment with MDA-MB-231 breast, 24.2%; with RXF 393 renal, -47.5% (active); with SF-268 CNS it was 2.41% (active). In addition, the growth with SF-295 CNS was -1.63% (active); in the experiment on SF-539 CNS, -24.4% (active); with UACC-257 melanoma, -44% (active); in the experiment on M14 melanoma it was -18% (active); in the experiment on HCT-15 colon, 11.2%; in the experiment with HT29 colon, -13.9% (active). The growth is 0.198% (active) with SNB-75 CNS; 5.74% (active) in the experiment with SNB-19 CNS; -37.4% (active) in the experiment with U251 CNS; 23.6% in the experiment on PC-3 prostate; -66.3% (active) with SK-MEL-5 melanoma; -58.6% (active) in the experiment on UACC-62 melanoma. Also, the growth is -58.5% (active) in the experiment with LOX IMVI melanoma and 14.3% in the experiment with SK-MEL-28 melanoma.

Consider `COc1ccc(Cl)cc1NC(=O)c1cc2c(n1C)-c1nc(NC(=O)C(C)C)sc1CC2`, for which the growth with DU-145 prostate is 83.5%; in the experiment on K-562 leukemia, 79.8%; with MALME-3M melanoma, 99.3%; with MDA-MB-231 breast, 30.5%; in the experiment on RXF 393 renal, 101%; with SF-268 CNS, 71.2%. Moreover, the growth is 92.5% in the experiment on SF-295 CNS; -27.9% (active) in the experiment on SF-539 CNS; 88% in the experiment with UACC-257 melanoma; 84.8% in the experiment on M14 melanoma; 50.7% with HCT-15 colon; 66.7% with HT29 colon. Further, the growth is 59.3% in the experiment on SNB-75 CNS; 83.1% in the experiment on SNB-19 CNS; 59.9% with U251 CNS; 60.6% in the experiment on PC-3 prostate; 61% with SK-MEL-5 melanoma; 83.1% in the experiment on UACC-62 melanoma. Moreover, the growth in the experiment on LOX IMVI melanoma is 93%; in the experiment with SK-MEL-28 melanoma it was 95.1%.
